# Target: HOXA7 (Homo sapiens, UniProt P31268 116-202, W177C)
# Assay: PBM; 200 nM protein, PBS
# Conditions: dsDNA, one strand shown
# Chain of HOXA7 (P31268 116-202 W177C): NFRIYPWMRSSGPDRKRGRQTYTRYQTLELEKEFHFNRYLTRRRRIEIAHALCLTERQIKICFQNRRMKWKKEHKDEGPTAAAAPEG
row,Sequence,binding signal
1,ATATTAAT,"9 upbm affinity estimate (log intensity, higher = more binding, comparable within an allelic series)"
2,ATTTATGG,"8.83 upbm affinity estimate (log intensity, higher = more binding, comparable within an allelic series)"
3,GACCGACA,"8.57 upbm affinity estimate (log intensity, higher = more binding, comparable within an allelic series)"

# Target: CRX (Homo sapiens, UniProt O43186 26-111, R41L)
# Sequence (O43186 26-111 R41L): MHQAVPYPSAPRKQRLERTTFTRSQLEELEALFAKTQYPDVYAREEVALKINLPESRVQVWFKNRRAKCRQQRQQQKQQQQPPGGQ
# Assay: PBM; 200 nM protein, PBS
# Conditions: dsDNA, one strand shown
row,Sequence,binding signal
1,GGGGACCC,"8.26 upbm affinity estimate (log intensity, higher = more binding, comparable within an allelic series)"
2,GAGGTACC,"8.17 upbm affinity estimate (log intensity, higher = more binding, comparable within an allelic series)"
3,AGGTGCCC,"8.35 upbm affinity estimate (log intensity, higher = more binding, comparable within an allelic series)"
4,GTGGATTA,"13.1 upbm affinity estimate (log intensity, higher = more binding, comparable within an allelic series)"
5,GACGCGTC,"8.22 upbm affinity estimate (log intensity, higher = more binding, comparable within an allelic series)"
6,CCCCTGGA,"8.4 upbm affinity estimate (log intensity, higher = more binding, comparable within an allelic series)"
7,ATATTAAT,"11 upbm affinity estimate (log intensity, higher = more binding, comparable within an allelic series)"
8,CGCACCGC,"8.26 upbm affinity estimate (log intensity, higher = more binding, comparable within an allelic series)"
9,ATAATCTG,"13 upbm affinity estimate (log intensity, higher = more binding, comparable within an allelic series)"
10,GGATTACA,"13 upbm affinity estimate (log intensity, higher = more binding, comparable within an allelic series)"
11,GCAGCTGC,"8.5 upbm affinity estimate (log intensity, higher = more binding, comparable within an allelic series)"
12,CCAGATTA,"12.7 upbm affinity estimate (log intensity, higher = more binding, comparable within an allelic series)"
13,AGGGGACC,"8.23 upbm affinity estimate (log intensity, higher = more binding, comparable within an allelic series)"
14,TAATCTGA,"12.6 upbm affinity estimate (log intensity, higher = more binding, comparable within an allelic series)"
15,CTGCTGGC,"8.2 upbm affinity estimate (log intensity, higher = more binding, comparable within an allelic series)"
16,AGACTATC,"9.45 upbm affinity estimate (log intensity, higher = more binding, comparable within an allelic series)"
17,CAGATTAG,"12.6 upbm affinity estimate (log intensity, higher = more binding, comparable within an allelic series)"

row,Sequence,binding signal
1,ATTTATGG,"9.82 upbm affinity estimate (log intensity, higher = more binding, comparable within an allelic series)"
2,CCAGGGGC,"8.19 upbm affinity estimate (log intensity, higher = more binding, comparable within an allelic series)"
3,GGGGCCCC,"8.38 upbm affinity estimate (log intensity, higher = more binding, comparable within an allelic series)"
4,CCGTCGCC,"8.24 upbm affinity estimate (log intensity, higher = more binding, comparable within an allelic series)"
5,CCCGACCC,"8.25 upbm affinity estimate (log intensity, higher = more binding, comparable within an allelic series)"
6,AGATTAGC,"12.7 upbm affinity estimate (log intensity, higher = more binding, comparable within an allelic series)"
7,GCCCGGGC,"8.04 upbm affinity estimate (log intensity, higher = more binding, comparable within an allelic series)"
8,CACGCCCC,"8.33 upbm affinity estimate (log intensity, higher = more binding, comparable within an allelic series)"
9,CTGGGGCA,"8.28 upbm affinity estimate (log intensity, higher = more binding, comparable within an allelic series)"
10,ACAGATTA,"12.6 upbm affinity estimate (log intensity, higher = more binding, comparable within an allelic series)"
11,ACGCAACG,"8.43 upbm affinity estimate (log intensity, higher = more binding, comparable within an allelic series)"
12,CCCGTCCC,"8.4 upbm affinity estimate (log intensity, higher = more binding, comparable within an allelic series)"
13,ATTATCTC,"11.5 upbm affinity estimate (log intensity, higher = more binding, comparable within an allelic series)"
14,ACTAATCG,"11.3 upbm affinity estimate (log intensity, higher = more binding, comparable within an allelic series)"
15,GACCGACA,"8.31 upbm affinity estimate (log intensity, higher = more binding, comparable within an allelic series)"
16,ACCAGCCC,"8.17 upbm affinity estimate (log intensity, higher = more binding, comparable within an allelic series)"
